Source: PubChem BioAssay AID504329 (Southern Research Specialized Biocontainment Screening …, 2011)
Screen size: about 340,000 compounds; about 1,000 (0.29%) were called active. Not all results are given here. Entries with a potency or affinity are not part of this list. Unmarked numbers belong to inactive results. Rule as the data show it: inconclusive = inhibition above about 27% without an active follow-up result; inactive = below that.

assay: H1N1 influenza NS1A inhibitors, functional cell based assay (AID 504329); conditions: percent inhibition, at 12.5 µM, hits give high values

First: CN(C)S(=O)(=O)c1ccc(Cl)c(C(=O)NNC(=O)Cc2nc3ccccc3n2C)c1
Second: Cc1cc(C)nc(NS(=O)(=O)c2ccc(N3C(=O)c4ccccc4C3=O)cc2)n1
The inhibition of the first is higher: -3.93% for the first, -5.14% for the second.

Going from `CCO/C=C1/C(=O)N(c2ccc(OC)cc2)C(=O)c2ccccc21` to `CCO/C=C1\C(=O)N(c2ccccc2)C(=O)c2ccccc21`, the inhibition rises from 1.21% to 4.03%.

Compared with `CCOc1ccc(N2C(=O)c3ccccc3C2=O)cc1`, `CCOC(=O)C1=C(Cc2ccc(Cl)cc2)C(=O)c2ccccc2C1=O` is higher in inhibition: 5.19% for the first, 21.1% for the second.

Going from `Cc1[nH]c2ccccc2c1C(=O)C(=O)N1CCCc2ccccc21` to `O=C1c2ccccc2-c2c1cccc2C(=O)N1CCCCC1`, the inhibition falls from -5.75% to -10.6%.

Going from `Nc1ccc(N(CCO)CCO)cc1` to `Cc1cc(N(CCO)CCO)ccc1C(c1ccc(N(CCO)CCO)cc1C)c1ccccc1Cl`, the inhibition rises from 11.7% to 19.6%.

Compared with `O=C1CCC(C(=O)N2CCSCC2)CN1CCc1ccccc1` (stereo unspecified), `O=C(NC1CCCCC1)C1CC(=O)N(Cc2ccccc2)C1` (stereo unspecified) is lower in inhibition: 5.31% for the first, -1.57% for the second.

Going from `CCOC(=O)C1=C(Cc2ccc(F)cc2)C(=O)c2ccccc2C1=O` to `CCNc1c(C(=O)O)ccc2c1C(=O)c1ccccc1C2=O`, the inhibition falls from 19.2% to 10.3%.

Going from `N#Cc1c(N)nc2c(c1-c1ccc(F)cc1)CCC2` to `Cc1cc2nc(-c3ccc[nH]c3=O)n(Cc3ccc(F)cc3)c2cc1C`, the inhibition rises from 0.84% to 1.86%.

Compared with `C[C@H](C(=O)NCc1ccccc1)C(=O)c1ccccc1`, `Cc1cccc(C)c1C(=O)N[C@@H](Cc1ccccc1)C(=O)O` is lower in inhibition: 8.83% for the first, 2.25% for the second.

Compared with `COc1ccc(-c2csc(N(CCc3ccc(OC)c(OC)c3)C(=O)COc3ccccc3)n2)cc1`, `CN(C)C(=O)c1ccc(NC(=O)COc2cccc(Oc3ccccc3)c2)cc1` is lower in inhibition: 1.44% for the first, -4.79% for the second.

Compared with `CC(C)CCn1nnnc1C(c1ccc(F)cc1)N1CCC(C(N)=O)CC1` (stereo unspecified), `CCC(C)[C@H](NC(=O)N1CC(=O)Nc2ccccc21)C(=O)N1CCC(C(=O)O)CC1` (stereo partly specified) is higher in inhibition: -2.77% for the first, 1.95% for the second.

Compared with `CC(=O)c1ccc(-c2ccccc2)cc1`, `CC1(C)CC(=O)C(N=Nc2ccc(-c3ccccc3)cc2)=C(O)C1` is higher in inhibition: 7.71% for the first, 10.2% for the second.

First: O=C(NCc1cccs1)C1CCN(c2nccs2)CC1
Second: O=C(NN=Cc1ccccc1O)C1CC1
The inhibition of the first is higher: 5.59% for the first, -17.2% for the second.

Compared with `COc1cc(/C=N/NC(=O)C2=NNC(=O)C2C)ccc1O` (stereo unspecified), `COc1ccc(/C=N\NC(=O)C2=NNC(=O)C2C)cc1` (stereo unspecified) is higher in inhibition: -32.2% for the first, 3.13% for the second.

First: O=C(N/N=C/c1ccc(Br)cc1)c1cc[n+]([O-])cc1
Second: O=C(N/N=C/c1ccccc1)c1cc[n+]([O-])cc1
The inhibition of the first is higher: 6.04% for the first, -4.01% for the second.

Compared with `COc1cc(/C=N/NC(=S)Nc2cccc(C(=O)O)c2)cc(OC)c1OC`, `COc1cc(/C=N/NC(=S)Nc2cccc(C(=O)O)c2)ccc1O` is higher in inhibition: -7.56% for the first, -4% for the second.

Compared with `COc1cc(/C=N/NC(=O)c2ccncc2)c([N+](=O)[O-])cc1OC`, `COc1cc(OC)c([N+](=O)[O-])cc1/C=N/NC(=O)c1ccncc1` is higher in inhibition: -2.25% for the first, 1.29% for the second.

First: CC(NC(=O)c1ccc(NC(=O)CC2SC(N3CCCC3)=NC2=O)cc1)c1ccccc1 (stereo unspecified)
Second: O=C(Cn1c(-c2ccccc2)noc1=O)Nc1ccc(S(=O)(=O)N2CCOCC2)cc1
The inhibition of the first is lower: -7.82% for the first, 2.21% for the second.

Compared with `O=S(=O)(c1ccc(S(=O)(=O)N2CCOCC2)cc1)N1CCCC1`, `Cc1ccc(S(=O)(=O)N2CCN(C(=O)CC3CCCC3)CC2)cc1` is lower in inhibition: 4.18% for the first, 2.13% for the second.

First: CCCCC(=O)N(c1ccc(C(=O)O)cc1)c1nc(-c2ccc(Cl)cc2)c(CC)s1
Second: CC(=O)c1ccc(NC(=O)Nc2ccc(Br)cc2C)cc1
The inhibition of the first is lower: -4.2% for the first, 1.12% for the second.

Compared with `C[N+](C)(C)C(Cc1ccccc1)C(=O)[O-]` (stereo unspecified), `CC(NC(=O)COC(=O)/C=C/c1ccco1)c1ccccc1` (stereo unspecified) is higher in inhibition: -4.58% for the first, -3.74% for the second.

First: CCOc1cc(Br)cc(/C=N/NC(=O)c2cccnc2)c1O
Second: CCOc1cc(/C=N/NC(=O)c2cccnc2)ccc1O
The inhibition of the first is higher: 15.9% for the first, 11.3% for the second.

First: O=C(O)c1cccc(NC(=S)N/N=C/c2cccc(O)c2)c1
Second: O=C(O)c1cccc(NC(=S)N/N=C/c2cccnc2)c1
The inhibition of the first is lower: 2.28% for the first, 4.47% for the second.

First: COc1cccc(/C=N/NC(=O)C[n+]2ccccc2)c1OC
Second: COc1cc(OC)c(OC)cc1/C=N/NC(=O)C[n+]1ccccc1
The inhibition of the first is higher: 0.86% for the first, -11.7% for the second.

First: COc1ccccc1/C=N/NC(=O)C(=O)NCc1cccnc1
Second: COc1cccc(/C=N/NC(=O)C(=O)NCc2cccnc2)c1OC
The inhibition of the first is higher: -1.04% for the first, -5.14% for the second.

Going from `CCOc1ccc(NS(=O)(=O)c2cccc(C(=O)NCC3(N(C)C)CCCCC3)c2)cc1` to `Cc1cccc(N(C(=O)CNC(=O)c2ccco2)C(C(=O)NC2CCCC2)c2ccncc2)c1C` (stereo unspecified), the inhibition rises from 0.36% to 6.68%.

Going from `COc1cccc(CNC(=O)COC(=O)C23CC4CC(CC(Cl)(C4)C2)C3)c1` to `O=C(N/N=C/c1ccccc1O)NC12CC3CC(CC(C3)C1)C2`, the inhibition rises from -9.8% to -3.3%.

Going from `O=C(CN(Cc1ccccc1Cl)C(=O)c1ccc(CN2CCOCC2)o1)NCc1ccccc1` to `O=c1c2ccccc2nc(SCCN2CCCCC2)n1CCc1ccccc1`, the inhibition rises from 1.95% to 6.75%.

Going from `CC/C(C)=N/N1C(=O)c2ccccc2NC1(C)CC` (stereo unspecified) to `CC1CCCN(C(=O)CN2C(=O)c3ccccc3C2=O)C1` (stereo unspecified), the inhibition falls from 5.09% to -0.8%.

Compared with `O=C(CCc1c[nH]c2ccccc12)NCC1CCCO1` (stereo unspecified), `CCCn1cc(CN2CCC(n3nccc3NC(=O)CCOc3ccccc3)CC2)c(C)n1` is higher in inhibition: -2.9% for the first, 3.28% for the second.

Compared with `Cc1nonc1C(=O)N/N=C/c1ccc(O)c(O)c1`, `Cc1nonc1C(=O)N/N=C/c1cccc(O)c1` is higher in inhibition: -5.97% for the first, -4.77% for the second.

Compared with `O=C(N/N=C/c1ccccc1Cl)c1ccncc1`, `COc1ccccc1C=NNC(=O)c1ccncc1` is lower in inhibition: 2.1% for the first, -14.4% for the second.

First: COc1cccc(/C=N/NC(=O)CNC(=O)c2ccncc2)c1O
Second: O=C(CNC(=O)c1ccncc1)N/N=C/c1ccc(O)cc1O
The inhibition of the first is higher: 10.4% for the first, 9.53% for the second.

Going from `O=C(N/N=C/c1ccccc1C(=O)O)c1ccncc1` to `O=C(N/N=C/c1ccc(O)cc1)c1ccncc1`, the inhibition falls from -0.84% to -6.99%.

Going from `CCOC(=O)c1ccccc1NC(=O)CSc1nc(N)cc(=O)[nH]1` to `Cc1cc(NC(=O)CC(C)C)c(=O)n(Cc2c(F)cccc2Cl)c1`, the inhibition rises from -7.55% to -1.36%.

Compared with `CC(C)CCC(C(=O)O)C(C)CC(=O)NC1CCCCC1` (stereo unspecified), `O=C1c2ccccc2C(=O)c2c1ccc(C(=O)N1CCCCC1)c2NCCO` is higher in inhibition: 4.04% for the first, 21.2% for the second.

First: CN1CCN(c2ccc(S(=O)(=O)N3CCCCC3)cn2)CC1
Second: Cc1ccc(S(=O)(=O)N2CCCCC2)cc1C(=O)N1CCCCCC1
The inhibition of the first is higher: -0.41% for the first, -15.6% for the second.

First: O=C(COC(=O)c1cc([N+](=O)[O-])ccc1N1CCOCC1)Nc1ccc(Cl)cc1
Second: O=C(COC(=O)C1(c2ccccc2)CC1)NNC(=O)c1ccccc1F
The inhibition of the first is higher: -5.7% for the first, -15.8% for the second.

Going from `O=c1[nH]c2cc(Cl)c(Cl)cc2o1` to `CC1(C)CC(=O)C(N=Nc2c(Cl)cc(Cl)cc2Cl)=C(O)C1`, the inhibition rises from -8.2% to 9.91%.

First: Cc1c(N=Nc2c(O)n(C)c(=O)n(C)c2=O)c(=O)n(-c2ccccc2)n1C
Second: Cc1c(N=Nc2ccc(O)cc2)c(=O)n(-c2ccccc2)n1C
The inhibition of the first is higher: 3.65% for the first, -3.89% for the second.

First: Cc1cc(C)c2nc(SCC(=O)NNC(=O)c3ccco3)c(C)cc2c1
Second: COC(=O)c1sc2ncccc2c1OCc1cccc(Cl)c1
The inhibition of the first is lower: -0.91% for the first, 1.6% for the second.

First: CCOC(=O)C1CCN(C2CCN(C(=O)c3oc4c(F)cccc4c3C)CC2)CC1
Second: O=C1c2ccccc2-c2c1cccc2C(=O)N1CCCCCC1
The inhibition of the first is lower: -2% for the first, -0.29% for the second.

Compared with `Cc1ccc(S(=O)(=O)N(CCC(=O)NCc2ccccc2F)c2ccccc2)cc1`, `O=C(O)c1ccc2c(c1Nc1ccccc1)C(=O)c1ccccc1C2=O` is higher in inhibition: -14.3% for the first, 16.9% for the second.

Compared with `C=C(C)COc1ccc(-c2[nH]ncc2Oc2ccccc2OC)c(O)c1`, `CCN(CCN(C)C)C(=O)c1ccc2c(c1NCCO)C(=O)c1ccccc1C2=O` is higher in inhibition: -3.04% for the first, 12.9% for the second.

First: O=[N+]([O-])c1ccccc1/C=C/C=N/N1CCCCC1
Second: O=[N+]([O-])c1ccccc1/C=N\N1CCN(c2ccccc2)CC1
The inhibition of the first is lower: 4.44% for the first, 17% for the second.

First: CC1CC(C)CN(C(=O)c2cccc3c2-c2ccccc2C3=O)C1 (stereo unspecified)
Second: COc1ccc(CCC(=O)NCCS(=O)(=O)N2CCN(c3ccc(OC)cc3)CC2)cc1
The inhibition of the first is lower: -15% for the first, 1.44% for the second.

Going from `CCOC(=O)c1sc(C)c2c(=O)n(CCCN3CCOCC3)cnc12` to `COC(=O)CNC(=O)Cn1c(=O)n(Cc2ccc(F)cc2)c(=O)c2sccc21`, the inhibition rises from -0.01% to 0.76%.

Going from `Cc1cc(C(=O)NCc2cccnc2)n(-c2ccccc2)n1` to `CC(C)(C)OC(=O)N[C@H](C(=O)OC(C)(C)C)c1ccc(C(F)(F)F)cc1`, the inhibition falls from 24.2% to 8.11%.
